Measurements taken from PubChem BioAssay (NCI).
Compounds without any hit were thinned out: in the full panel of roughly 79,000, 15% have a hit. A number with no mark means an inactive call. Calls of active or inactive are those of the source. Cut-off read from the data, not from the text of the source: active = growth inhibition above about 70%; inactive = the rest.

Assay: NCI Yeast Anticancer Drug Screen. Data for the mgt1 strain (AID 153)
Conditions: S. cerevisiae mgt1 mutant growth inhibition, stronger effect = higher value
Method: Growth inhibition of yeast strains with defined genetic alterations is measured as a screen for potential anti-cancer activity. Selected strains with alterations in DNA damage repair or cell cycle control were exposed to compounds and growth inhibition was measured relative to vehicle treated controls. The strain used in this assay is mgt1

Structure (SMILES)	growth inhibition (at 1.2 µM) [%]	growth inhibition (at 3.7 µM) [%]	growth inhibition (at 11.0 µM)	growth inhibition (at 33.0 µM)	growth inhibition (at 100.0 µM)
CCCCCC/C(C)=N/Nc1ccc([N+](=O)[O-])cc1[N+](=O)[O-]	-3	-9	-5%	-11%	-12%
CCOC(=O)c1sc2[n+](c1C)C(=O)/C(=C/c1cc(OC)c(OC)c(OC)c1)S2	9	12	54%	86% (active)	93% (active)
CCN(CC)c1cccc(Nc2nc3ccccc3s2)c1	6	6	5%	7%	7%
CC1(C)CC(=O)C(C(CC(c2ccccc2)c2cc3c(cc2O)OCO3)C2=C(O)CC(C)(C)CC2=O)=C(O)C1 (stereo not given)	-2	1	48%	86% (active)	88% (active)
CN(C)c1ccc(/C=C/c2ccnc3ccc4ccccc4c23)cc1	-3	-2	45%	69%	58%
O=C(O)/C=C\C(=O)NNc1ccc(Br)cc1	-1	32	99% (active)	99% (active)	98% (active)
O=[N+]([O-])C(=C(NCc1ccccc1)NCc1ccccc1)C(Cl)=C(Cl)Cl	-2	3	5%	29%	62%
Cc1cccc[c]1[Sn]([Cl])([S]/C(C#N)=N/N=C/c1ccc(N(C)C)cc1)[c]1ccccc1C	-3	-6	-8%	37%	91% (active)
